Laboratory results as given in PubChem BioAssay (NCATS).
Results filed as inconclusive are left out. Active and inactive are the calls of the source. Unless noted, calls follow the shape of the dose curve; as a rule, active = well fitted curve in the direction sought with a large enough effect; inconclusive = small, poorly fitted or top-dose-only effect, or another doubt; inactive = no such curve, though single readings can be large; an effect the other way counts as inactive or inconclusive.

Experiments:
[1] = P-glycoprotein substrates identified in KB-8-5-11 adenocarcinoma cell line, qHTS therapeutic library screen (AID 1346987); also: nearly all actives have a fitted effect of over 65% in size; as to activity change, negative = cytotoxicity: series mostly up to about 44 µM; % is scaled to controls: 0 for no effect and ±100 for the full control effect
Procedure, shortened: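 KB-8-5-11: colchicine-selected sub-line of KB-3-1 over-expressing P-gp; assay medium lacked colchicine. 72 h drug exposure at 37 degree C, CellTiter-Glo.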

[2] = system: Zika virus NS2B-NS3 protease (unlinked complex); experiment: Primary screen GU Rhodamine qHTS for Zika virus inhibitors: Unlinked NS2B-NS3 protease assay (AID 1347159); also: % is scaled to controls: 0 for no effect and ±100 for the full control effect; nearly all actives have a fitted effect of over 60% in size
Procedure, shortened: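 Noncovalent NS2B hydrophilic domain–NS3 protease domain complex (25 nM) preincubated 15 min at room temperature with compounds (up to 114 microM) in 10 mM Tris-HCl pH 8.0, 0.01% Tween 20; 1.5 microM Rhodamine110 substrate added, fluorescence change over 15 min fitted to Hill equation.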

[3] = system: Zika virus NS2B-NS3 protease (linked construct); experiment: Primary screen NINDS Rhodamine qHTS for Zika virus inhibitors (AID 1347160); also: nearly all actives have a fitted effect of over 55% in size
Procedure, shortened: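 Purified linked NS2B-NS3 protease (NS2B hydrophilic domain joined to NS3 protease by flexible linker), 25 nM in 10 mM Tris-HCl pH 8.0, 0.01% Tween 20. Compounds titrated, 15 min preincubation at room temperature; 1.5 microM Rhodamine110 substrate, FITC fluorescence change over 15 min.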

[4] = molecular target: Peroxisome proliferator-activated receptor alpha (Homo sapiens) (UniProt Q07869); experiment: qHTS assay for small molecule agonists of the peroxisome proliferator-activated receptor alpha (PPARalpha) signaling pathway (AID 651778); details: PathHunter PPARalpha complementation, chemiluminescence, 6 h; active compounds read high; also: % of control where 0% means no effect
Chain of Peroxisome proliferator-activated receptor alpha (Homo sapiens) (Q07869 whole entry, looked up): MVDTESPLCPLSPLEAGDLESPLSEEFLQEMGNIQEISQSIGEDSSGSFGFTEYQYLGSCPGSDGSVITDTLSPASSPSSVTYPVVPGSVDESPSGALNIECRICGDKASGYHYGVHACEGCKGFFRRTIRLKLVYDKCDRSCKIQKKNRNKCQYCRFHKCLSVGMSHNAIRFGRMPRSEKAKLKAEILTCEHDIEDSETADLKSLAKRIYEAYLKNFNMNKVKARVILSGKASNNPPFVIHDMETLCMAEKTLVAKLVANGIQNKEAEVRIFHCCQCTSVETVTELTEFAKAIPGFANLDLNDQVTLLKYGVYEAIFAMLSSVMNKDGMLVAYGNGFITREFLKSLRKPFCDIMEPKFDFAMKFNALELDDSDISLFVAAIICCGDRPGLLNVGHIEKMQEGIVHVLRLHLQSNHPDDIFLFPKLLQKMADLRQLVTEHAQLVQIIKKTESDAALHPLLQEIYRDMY
Procedure, shortened: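 Cells plated at 2,000/well and held overnight at 37 C, 5% CO2, then compound added by pin tool for 6 hr; after PathHunter detection reagent and 60 min at room temperature, chemiluminescence from enzyme complementation was read.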

[5] = qHTS assay for small molecule agonists of the antioxidant response element (ARE) signaling pathway measured by Nrf2-dependant transcriptional activity - cell viability counter screen (AID 720653; active = well fitted curve in the direction sought with a large enough effect in the repeat runs; an effect the other way counts as inactive or inconclusive; also: % is scaled to controls: 0 for no effect and ±100 for the full control effect); details: ARE-bla HepG2 viability, CellTiter-Glo ATP luminescence, 16 h; active compounds read low
Procedure, shortened: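 ARE-bla HepG2 cells (2,000/well) rested 5 hrs at 37C/5% CO2, then exposed to compounds in DMSO for 16 hrs. Viability was read in the same wells as intracellular ATP by luminescence, 30 min at room temperature after reagent addition.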

[6] = qHTS assay for cell viability of HEK293 cells (AID 743288); details: ATP luminescence (CellTiter-Glo), 18 h, active compounds read low; also: % is scaled to controls: 0 for no effect and ±100 for the full control effect; nearly all actives have a fitted effect of over 50% in size
Procedure, shortened: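 Parental HEK293 cells, 2,000 per well, preincubated at least 5 h at 37 C, then exposed to compounds in DMSO for 18 h at 37 C. Viability by CellTiter-Glo ATP luminescence after 30 min at room temperature.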

[7] = qHTS assay for cell viability of the p53RE-bla HCT-116 cell line (AID 743292); also: % is scaled to controls: 0 for no effect and ±100 for the full control effect; nearly all actives have a fitted effect of over 55% in size
Procedure, shortened: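 Readout: CellTiter-Glo luminescence after 30 min RT. Treatment: compounds in DMSO, 16 h, 37 C. Cells: CellSensor p53RE-bla HCT-116, 4,000/well, preincubated 5 h.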

COc1ccc([C@H]2OC[C@H]3[C@@H]2CO[C@@H]3c2ccc(O[C@@H]3O[C@H](CO)C(O)[C@H](O)[C@H]3O)c(OC)c2)cc1OC (stereo partly specified)
inactive: Potency [1] | Potency [2] | Potency [3]

C=C1C(=O)O[C@@H]2C[C@]3(C)[C@@H](CCC(C)=O)[C@@H]3C[C@H]12
inactive: Potency [1] | Potency [2] | Potency [3]

COCC1OC(n2cnc3c(=O)[nH]cnc32)C(O)C1O (stereo unspecified)
inactive: Potency [1] | Potency [2] | Potency [3]

O=C(O)c1ccncc1Nc1nn(CCN2CCC(F)(F)CC2)c2ccc(F)cc12
inactive: Potency [1] | Potency [2] | Potency [3]

COc1ccc(/C=C/C(=O)O[C@@H]2[C@@H](OC(C)=O)[C@@H](OC(C)=O)[C@H](O[C@H]3[C@@H]4C=CO[C@@H](O[C@@H]5O[C@H](CO)[C@@H](O)[C@H](O)[C@H]5O)[C@@H]4[C@@]4(CO)O[C@@H]34)O[C@H]2C)cc1
inactive: Potency [1] | Potency [2] | Potency [3]

O=C(/C=C/C=C/c1ccc2c(c1)OCO2)N1CCCCC1
inactive: max response [4] -0.461% | max response [5] 3.3% | max response [6] -12.5% | outcome [7] | Potency [1] | Potency [2] | Potency [3]

CCC1(O)CC2c3cc(OC)c(OC)cc3CCN2CC1CC(C)C (stereo unspecified)
inactive: Potency [1] | Potency [2] | Potency [3]

COc1ccc(/C=C/C(=O)N2CCCC2)cc1
inactive: Potency [1] | Potency [2] | Potency [3]

CC(=O)O[C@@H](C[C@@H]1C=C(C)C(=O)O1)[C@H](C)[C@H]1CCC2[C@@]3(C)CC[C@H](O[C@@H]4O[C@H](CO)[C@@H](O)[C@H](O)[C@H]4O[C@@H]4O[C@@H](C)[C@H](O)[C@@H](O)[C@H]4O)C(C)(C)C3CC[C@@]2(C)[C@@]12COC(=O)C2 (stereo partly specified)
inactive: activity change, negative = cytotoxicity [1] -0.38% [at 9.29 µM] | Potency [2] | Potency [3]
